# Results reported in the supplement of paper PMC8728848.
# About 410 targets per protein were measured; listed, in parts, are those with the strongest signals and a random draw of the rest.
# Experiments:
# Test in all cases: glycan array binding signal (z-score within array); higher = stronger binding
# Conditions in all cases: glycan notation: IUPAC condensed, linker removed
# [1] = target: Fuc(a1-2)Gal(b1-3)GlcNAc(b1-3)[Neu5Ac(a2-6)Gal(b1-4)GlcNAc(b1-6)]Gal(b1-4)Glc
# Outline: (§1)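 The binding signal is a Z-score computed within each array. Data were drawn from 3228 arrays in the Consortium for Functional Glycomics database, restricted to those with a known protein sequence. Scores were averaged over arrays of the same protein sequence at different concentrations or buffers, and over linkers, and negative values can be taken as non-binding.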
# [2] = target: Fuc(a1-2)Gal(b1-4)GlcNAc(b1-2)Man
# Outline: as §1
# [3] = target: Fuc(a1-2)Gal(b1-4)GlcNAc(b1-2)[Fuc(a1-2)Gal(b1-4)GlcNAc(b1-4)]Man(a1-3)[Fuc(a1-2)Gal(b1-4)GlcNAc(b1-2)Man(a1-6)]Man(b1-4)GlcNAc(b1-4)GlcNAc
# Outline: as §1
# [4] = target: Fuc(a1-2)Gal(b1-4)GlcNAc(b1-3)Gal(b1-4)GlcNAc(b1-3)Gal(b1-4)GlcNAc
# Outline: as §1
# [5] = target: Fuc(a1-2)[Gal(a1-3)]Gal(b1-3)GalNAc(b1-3)Gal(a1-4)Gal(b1-4)Glc
# Outline: as §1
# [6] = target: Fuc(a1-3)[Gal(b1-4)]Glc6S
# Outline: as §1
# [7] = target: Fuc(a1-3)[Gal(b1-4)]GlcNAc(b1-2)Man(a1-3)[Fuc(a1-3)[Gal(b1-4)]GlcNAc(b1-2)Man(a1-6)]Man(b1-4)GlcNAc(b1-4)GlcNAc
# Outline: as §1
# [8] = target: Fuc(a1-3)[Gal(b1-4)]GlcNAc(b1-3)Gal(b1-3)[Fuc(a1-4)]GlcNAc
# Outline: as §1
# [9] = target: Fuc(a1-3)[Gal(b1-4)]GlcNAc(b1-3)Gal(b1-4)[Fuc(a1-3)]GlcNAc
# Outline: as §1
# [10] = target: Fuc(a1-3)[Gal(b1-4)]GlcNAc(b1-3)GalNAc
# Outline: as §1
# [11] = target: Gal(a1-3)Gal
# Outline: as §1
# [12] = target: Gal(a1-3)Gal(b1-3)GlcNAc(b1-2)Man(a1-3)[Gal(a1-3)Gal(b1-3)GlcNAc(b1-2)Man(a1-6)]Man(b1-4)GlcNAc(b1-4)GlcNAc
# Outline: as §1
# [13] = target: Gal(a1-3)Gal(b1-4)[Fuc(a1-3)]GlcNAc(b1-2)Man(a1-3)[Gal(a1-3)Gal(b1-4)[Fuc(a1-3)]GlcNAc(b1-2)Man(a1-6)]Man(b1-4)GlcNAc(b1-4)GlcNAc
# Outline: as §1
# [14] = target: Gal(a1-4)Gal(b1-4)GlcNAc
# Outline: as §1
# [15] = target: Gal(b1-3)GalNAc(b1-3)Gal(a1-4)Gal(b1-4)Glc
# Outline: as §1
# [16] = target: Gal(b1-3)GlcNAc(a1-3)Gal(b1-4)GlcNAc
# Outline: as §1
# [17] = target: Gal(b1-3)GlcNAc(b1-3)GalNAc
# Outline: as §1
# [18] = target: Gal(b1-3)[Fuc(a1-4)]GlcNAc(b1-2)Man(a1-3)[Gal(b1-3)[Fuc(a1-4)]GlcNAc(b1-2)Man(a1-6)]Man(b1-4)GlcNAc(b1-4)[Fuc(a1-6)]GlcNAc
# Outline: as §1
# [19] = target: Gal(b1-3)[Neu5Ac(a2-6)]GalNAc
# Outline: as §1
# [20] = target: Gal(b1-4)GlcNAc(b1-2)[Gal(b1-4)GlcNAc(b1-4)]Man(a1-3)[GlcNAc(b1-4)][Gal(b1-4)GlcNAc(b1-2)Man(a1-6)]Man(b1-4)GlcNAc(b1-4)GlcNAc
# Outline: as §1
# [21] = target: Gal(b1-4)GlcNAc(b1-3)Gal(b1-4)Glc
# Outline: as §1
# [22] = target: Gal(b1-4)GlcNAc(b1-3)Gal(b1-4)GlcNAc(b1-2)Man(a1-3)[Gal(b1-4)GlcNAc(b1-3)Gal(b1-4)GlcNAc(b1-2)Man(a1-6)]Man(b1-4)GlcNAc(b1-4)GlcNAc
# Outline: as §1
# [23] = target: Gal(b1-4)GlcNAc(b1-3)Gal(b1-4)GlcNAc(b1-3)Gal(b1-4)GlcNAc(b1-3)Gal(b1-4)GlcNAc(b1-2)Man(a1-3)[Gal(b1-4)GlcNAc(b1-3)Gal(b1-4)GlcNAc(b1-3)Gal(b1-4)GlcNAc(b1-3)Gal(b1-4)GlcNAc(b1-2)Man(a1-6)]Man(b1-4)GlcNAc(b1-4)[Fuc(a1-6)]GlcNAc
# Outline: as §1
# [24] = target: Gal(b1-4)GlcNAc(b1-3)Gal(b1-4)GlcNAc(b1-3)Gal(b1-4)GlcNAc(b1-3)Gal(b1-4)GlcNAc(b1-2)[Gal(b1-4)GlcNAc(b1-3)Gal(b1-4)GlcNAc(b1-3)Gal(b1-4)GlcNAc(b1-3)Gal(b1-4)GlcNAc(b1-6)]Man(a1-6)[Gal(b1-4)GlcNAc(b1-3)Gal(b1-4)GlcNAc(b1-3)Gal(b1-4)GlcNAc(b1-3)Gal(b1-4)GlcNAc(b1-2)Man(a1-3)]Man(b1-4)GlcNAc(b1-4)[Fuc(a1-6)]GlcNAc
# Outline: as §1
# [25] = target: Gal3S(b1-4)Glc6S
# Outline: as §1
# [26] = target: Gal3S(b1-4)[Fuc(a1-3)]Glc6S
# Outline: as §1
# [27] = target: Gal6S(b1-3)GlcNAc
# Outline: as §1
# [28] = target: GalNAc(a1-3)GalNAc(b1-3)Gal(a1-4)Gal(b1-4)Glc
# Outline: as §1
# [29] = target: GalNAc(b1-3)Gal(a1-6)Gal(b1-4)Glc
# Outline: as §1
# [30] = target: GalNAc3S(b1-4)[Fuc(a1-3)]GlcNAc
# Outline: as §1
# [31] = target: Glc(a1-4)Glc
# Outline: as §1
# [32] = target: GlcA(b1-3)Gal
# Outline: as §1
# [33] = target: GlcNAc(b1-2)Gal(b1-3)GalNAc
# Outline: as §1
# [34] = target: GlcNAc(b1-3)Gal(b1-4)GlcNAc(b1-2)Man(a1-3)[GlcNAc(b1-3)Gal(b1-4)GlcNAc(b1-2)Man(a1-6)]Man(b1-4)GlcNAc(b1-4)GlcNAc
# Outline: as §1
# [35] = target: GlcNAc(b1-3)Gal(b1-4)GlcNAc(b1-2)[GlcNAc(b1-3)Gal(b1-4)GlcNAc(b1-6)]Man(a1-6)[GlcNAc(b1-3)Gal(b1-4)GlcNAc(b1-2)Man(a1-3)]Man(b1-4)GlcNAc(b1-4)GlcNAc
# Outline: as §1
# [36] = target: GlcNAc(b1-3)Gal(b1-4)GlcNAc(b1-3)Gal(b1-4)GlcNAc(b1-2)Man(a1-3)[GlcNAc(b1-3)Gal(b1-4)GlcNAc(b1-3)Gal(b1-4)GlcNAc(b1-2)Man(a1-6)]Man(b1-4)GlcNAc(b1-4)GlcNAc
# Outline: as §1
# [37] = target: GlcNAc(b1-3)Gal(b1-4)GlcNAc(b1-3)Gal(b1-4)GlcNAc(b1-3)Gal(b1-4)GlcNAc(b1-2)Man(a1-3)[GlcNAc(b1-3)Gal(b1-4)GlcNAc(b1-3)Gal(b1-4)GlcNAc(b1-3)Gal(b1-4)GlcNAc(b1-2)Man(a1-6)]Man(b1-4)GlcNAc(b1-4)[Fuc(a1-6)]GlcNAc
# Outline: as §1
# [38] = target: GlcNAc(b1-3)Gal(b1-4)GlcNAc(b1-3)Gal(b1-4)GlcNAc(b1-3)Gal(b1-4)GlcNAc(b1-3)Gal(b1-4)GlcNAc(b1-2)Man(a1-3)[GlcNAc(b1-3)Gal(b1-4)GlcNAc(b1-3)Gal(b1-4)GlcNAc(b1-3)Gal(b1-4)GlcNAc(b1-3)Gal(b1-4)GlcNAc(b1-2)Man(a1-6)]Man(b1-4)GlcNAc(b1-4)GlcNAc
# Outline: as §1
# [39] = target: GlcNAc(b1-3)Gal(b1-4)GlcNAc(b1-6)[GlcNAc(b1-3)Gal(b1-3)]GalNAc
# Outline: as §1
# [40] = target: GlcNAc(b1-4)Gal(b1-4)GlcNAc
# Outline: as §1
# [41] = target: Kdn(a2-6)Gal(b1-4)GlcNAc
# Outline: as §1
# [42] = target: Man(a1-2)Man(a1-3)Man
# Outline: as §1
# [43] = target: Man(a1-3)[Man(a1-6)]Man(a1-6)[Man(a1-3)]Man(b1-4)GlcNAc(b1-4)GlcNAc
# Outline: as §1
# [44] = target: Neu5Ac(a2-3)Gal(b1-3)GlcNAc6S
# Outline: as §1
# [45] = target: Neu5Ac(a2-3)Gal(b1-4)GlcNAc(b1-3)Gal(b1-4)GlcNAc(b1-3)Gal(b1-4)GlcNAc
# Outline: as §1
# [46] = target: Neu5Ac(a2-3)Gal(b1-4)[Fuc(a1-3)]GlcNAc(b1-3)GalNAc
# Outline: as §1
# [47] = target: Neu5Ac(a2-3)Gal(b1-4)[Fuc(a1-3)]GlcNAc6S
# Outline: as §1
# [48] = target: Neu5Ac(a2-3)[GalNAc(b1-4)]Gal(b1-4)GlcNAc
# Outline: as §1
# [49] = target: Neu5Ac(a2-3)[GalNAc(b1-4)]Gal(b1-4)GlcNAc(b1-3)GalNAc
# Outline: as §1
# [50] = target: Neu5Ac(a2-6)Gal
# Outline: as §1
# [51] = target: Neu5Ac(a2-6)Gal(b1-3)GlcNAc(b1-3)[Gal(b1-4)GlcNAc(b1-6)]Gal(b1-4)Glc
# Outline: as §1
# [52] = target: Neu5Ac(a2-6)Gal(b1-4)GlcNAc(b1-2)Man(a1-3)[Neu5Ac(a2-6)Gal(b1-4)GlcNAc(b1-2)Man(a1-6)]Man(b1-4)GlcNAc(b1-4)[Fuc(a1-6)]GlcNAc
# Outline: as §1
# [53] = target: Neu5Ac(a2-6)GalNAc
# Outline: as §1
# [54] = target: Neu5Ac(b2-6)GalNAc
# Outline: as §1
binder,measurement,setting,value
"Langerin K299A/K313A (Homo sapiens), Q9UJ71 (protein) STLNAQIPELKSDLEKASALNTKIRALQGSLENMSKLLKRQNDILQVVSQGWKYFKGNFYYFSLIPKTWYSAEQFCVSRNSHLTSVTSESEQEFLYKTAGGLIYWIGLTKAGMEGDWSWVDDTPFNKVQSARFWIPGEPNNAGNNEHCGNIAAPSLQAWNDAPCDATFLFICKRPYVPSEP",glycan array binding signal (z-score),[1],0.388
same,glycan array binding signal (z-score),[2],-0.127
same,glycan array binding signal (z-score),[3],2.71
same,glycan array binding signal (z-score),[4],0.332
same,glycan array binding signal (z-score),[5],-0.015
same,glycan array binding signal (z-score),[6],3.28
same,glycan array binding signal (z-score),[7],0.222
same,glycan array binding signal (z-score),[8],0.313
same,glycan array binding signal (z-score),[9],0.842
same,glycan array binding signal (z-score),[10],-0.202
same,glycan array binding signal (z-score),[11],-0.327
same,glycan array binding signal (z-score),[12],1.22
same,glycan array binding signal (z-score),[13],0.892
same,glycan array binding signal (z-score),[14],-0.009
same,glycan array binding signal (z-score),[15],-0.916
same,glycan array binding signal (z-score),[16],-0.826
same,glycan array binding signal (z-score),[17],0
same,glycan array binding signal (z-score),[18],1.85
same,glycan array binding signal (z-score),[19],0.445
same,glycan array binding signal (z-score),[20],-0.95
same,glycan array binding signal (z-score),[21],-0.709
same,glycan array binding signal (z-score),[22],3.14
same,glycan array binding signal (z-score),[23],3.97
same,glycan array binding signal (z-score),[24],3.09
same,glycan array binding signal (z-score),[25],-0.193
same,glycan array binding signal (z-score),[26],5.35
same,glycan array binding signal (z-score),[27],-0.241
same,glycan array binding signal (z-score),[28],0.162
same,glycan array binding signal (z-score),[29],0.155
same,glycan array binding signal (z-score),[30],-1
same,glycan array binding signal (z-score),[31],-0.103
same,glycan array binding signal (z-score),[32],-0.832
same,glycan array binding signal (z-score),[33],0.486
same,glycan array binding signal (z-score),[34],0.619
same,glycan array binding signal (z-score),[35],3.64
same,glycan array binding signal (z-score),[36],0.828
same,glycan array binding signal (z-score),[37],5.83
same,glycan array binding signal (z-score),[38],2.75
same,glycan array binding signal (z-score),[39],-0.82
same,glycan array binding signal (z-score),[40],-0.886
same,glycan array binding signal (z-score),[41],0.407
same,glycan array binding signal (z-score),[42],-1.07
same,glycan array binding signal (z-score),[43],-0.582
same,glycan array binding signal (z-score),[44],-0.784
same,glycan array binding signal (z-score),[45],0.361
same,glycan array binding signal (z-score),[46],3.01
same,glycan array binding signal (z-score),[47],0.192
same,glycan array binding signal (z-score),[48],-0.463
same,glycan array binding signal (z-score),[49],0.982
same,glycan array binding signal (z-score),[50],0.01
same,glycan array binding signal (z-score),[51],0.329
same,glycan array binding signal (z-score),[52],3.07
same,glycan array binding signal (z-score),[53],-0.621
same,glycan array binding signal (z-score),[54],-0.61
